Test [1] has as its target Aldehyde dehydrogenase, mitochondrial (Homo sapiens) (UniProt P05091). As to the kind of experiment: qHTS for Inhibitors of the Aldehyde Dehydrogenase Family (ALDH2) Primary screen (AID 2061308). Also: nearly all actives have a fitted effect of over 55% in size. The note with it: ALDH2 enzyme inhibition qHTS, 1536-well; series mostly up to 56 µM.
Test [2] has as its target Retinaldehyde dehydrogenase 3 (Homo sapiens) (UniProt P47895). The test can be described thus: qHTS for Inhibitors of the Aldehyde Dehydrogenase Family (ALDH1A3) Primary screen (AID 2061315). The settings on record: ALDH inhibition qHTS; series mostly up to 56 µM. On the technique in general: In qHTS, concentration-response curves come from the screen itself.

Results filed as inconclusive are left out. Entries that show only a call come without a potency. The source made the active and inactive calls. Calls follow the shape of the dose curve; as a rule, active = well fitted curve in the direction sought with a large enough effect; inconclusive = small, poorly fitted or top-dose-only effect, or another doubt; inactive = no such curve, though single readings can be large; an effect the other way counts as inactive or inconclusive.

`Cc1cc(C)n2ncc(C(=O)Nc3cc(Cl)cc(Cl)c3)c2n1`: the Potency result in test [1] and in test [2] was “inactive” each time.
On to `O=C(Nc1ccc(O)c2ncccc12)c1ccccc1F`, for which the Potency result in test [1] and in test [2] was “inactive” in each case.
On to `O=C(OCc1c(-c2ccccc2)no[n+]1[O-])c1ccccc1`, for which the Potency entry in test [1] and in test [2] was “inactive” throughout.
Regarding `O=S(=O)(Nc1nccs1)c1ccc(Nc2nc(-c3ccccc3)cs2)cc1`, the Potency result in test [1] and in test [2] was “inactive” throughout.
As to `Cc1cc2c(s1)c1cnn(Cc3ccc(C(F)(F)F)cc3F)c(=O)c1n2C`, the Potency entry in test [1] and in test [2] was “inactive” in each case.
Regarding `Cc1cc(NS(=O)(=O)c2ccc(N(C)C(=O)Cc3ccc(Cl)c(Cl)c3)cc2)no1`, the Potency entry in test [1] and in test [2] was “inactive” throughout.
In the case of `O=C1CCCC2=C1C(c1[nH]ncc1Cl)N=C(Nc1ccccn1)N2` (stereo unspecified), the Potency result in test [1] and in test [2] was “inactive” in each case.
With `C=CCNc1oc(C2CCCC2)nc1C#N`, the Potency result in test [1] and in test [2] was “inactive” throughout.
As for `Nc1cc(NC(=O)Nc2nnc(-c3ccncc3)s2)ccc1Cl`, the Potency entry in test [1] and in test [2] was “inactive” throughout.
`CC(C)(C)N[S+](=O)([O-])c1cccc(-c2nnc(SCC(=O)Nc3ccc(C(=O)O)cc3)n2-c2ccccc2)c1`: the Potency result in test [1] and in test [2] was “inactive” each time.
Take `Cc1cc(-c2nnc3n2CCC3)c(C)n1-c1ccccc1`: the Potency entry in test [1] and in test [2] was “inactive” in each case.
In the case of `NC(=O)c1cccc(-c2noc(-c3ccccc3F)n2)c1`, the Potency result in test [1] and in test [2] was “inactive” each time.
Turning to `O=C(OCC#CCSc1nnc(-c2ccc3ccccc3c2)o1)c1cccc(F)c1`, the Potency result in test [1] and in test [2] was “inactive” each time.
On to `Cc1cc(C)nc(NC(=S)N2CCN(c3nnc(C(F)(F)F)s3)CC2)c1`, for which the Potency result in test [1] and in test [2] was “inactive” throughout.
`CN(Cc1cccs1)c1nc(-c2ccccc2C(F)(F)F)nc2ccccc12`: the Potency result in test [1] and in test [2] was “inactive” each time.
As for `O=C(O)c1ccncc1Nc1nn(CCN2CCC(F)(F)CC2)c2ccc(F)cc12`, the Potency entry in test [1] and in test [2] was “inactive” throughout.
With `CCOc1ccc(CCNC(=O)c2cc3sccc3n2Cc2ccncc2)cc1OCC`, the Potency entry in test [1] and in test [2] was “inactive” each time.
As for `NC(=O)c1cnc(N[C@@H]2CCCC[C@H]2N)nc1Nc1cccc(-n2nccn2)c1`, the Potency result in test [1] and in test [2] was “inactive” each time.
For `CCOC(=O)c1[nH]c2c(c1C)C(=O)CCC2`, the Potency result in test [1] and in test [2] was “inactive” in each case.
With `Cc1ccnc(NC(=S)N2CCN(c3ncc(C(F)(F)F)cc3Cl)CC2)c1`, the Potency entry in test [1] and in test [2] was “inactive” throughout.
Take `Cc1ccc(NC(=O)CN2C(=O)N/C(=C\c3cccn3-c3ccc(C(=O)NOCc4ccccc4)cc3)C2=O)cc1`: the Potency result in test [1] and in test [2] was “inactive” throughout.
Turning to `Cc1cc(C)n2ncc(C(=O)Nc3ccc4c(c3)OCCO4)c2n1`, the Potency entry in test [1] and in test [2] was “inactive” each time.
As to `O=C(NC1CCCc2c1cnn2-c1ccc(F)cc1F)c1ccc(C2(C(F)(F)F)N=N2)cc1` (stereo unspecified), the Potency entry in test [1] and in test [2] was “inactive” each time.
As to `CCOc1ccccc1OCCNC(C)Cc1ccc(OC)c(S(N)(=O)=O)c1` (stereo unspecified), the Potency result in test [1] and in test [2] was “inactive” throughout.
Regarding `COc1ccc(C2NC(=O)c3ccccc3N2)cc1COc1c(C)cc(NC(C)=O)cc1C` (stereo unspecified), the Potency result in test [1] and in test [2] was “inactive” in each case.
Consider `Cc1ccc(OCCn2c(CCNC(=O)Cc3ccccc3)nc3ccccc32)cc1`, for which the Potency entry in test [1] and in test [2] was “inactive” each time.
On to `CCN(CC)CCCn1c(-c2ccccc2)nc2c(N(CCOC)CCOC)nc(C)nc21`, for which the Potency result in test [1] and in test [2] was “inactive” throughout.
Turning to `CCOC(=O)c1cnc2ccc(-c3cncc(NS(=O)(=O)c4ccccc4)c3)cn12`, the Potency entry in test [1] and in test [2] was “inactive” throughout.
Consider `COc1cc(OC)c(C(CC(=O)N2CC(C)CC(C)C2)c2ccc3c(c2)OCO3)c(OCC#N)c1` (stereo unspecified), for which the Potency entry in test [1] and in test [2] was “inactive” in each case.
`O=C1CCCC2=C1C(c1cccc(C(F)(F)F)c1)N=C(Nc1nc3ccccc3o1)N2` (stereo unspecified): the Potency entry in test [1] and in test [2] was “inactive” throughout.
As to `O=C(c1ccc(F)c(F)c1Nc1ccc(I)cc1F)N1CC(O)(C2CCCCN2)C1` (stereo unspecified), the Potency result in test [1] and in test [2] was “inactive” in each case.
Take `CC(=O)Nc1sc2c(c1-c1cccc(N(C)C)c1)CCNC2`: the Potency result in test [1] and in test [2] was “inactive” in each case.
Turning to `CC(=O)Nc1sc2c(c1-c1nc3ccccc3s1)CCN(C(=O)OC(C)(C)C)C2`, the Potency entry in test [1] and in test [2] was “inactive” each time.
Turning to `O=C(Nc1cc(C(F)(F)F)ccc1Cl)[C@H](O)CCc1ccccc1`, the Potency entry in test [1] and in test [2] was “inactive” each time.
Consider `c1c[nH]c(CNc2ncnc3ccc(-c4ccc5c(c4)OCO5)cc23)n1`, for which the Potency entry in test [1] and in test [2] was “inactive” throughout.
Take `O=C(CNC(=O)c1cccc2ccccc12)OC(C(=O)Nc1cc(C(F)(F)F)ccc1Cl)c1ccccc1` (stereo unspecified): the Potency entry in test [1] and in test [2] was “inactive” in each case.
Consider `CCOc1ccc(CCNC(=O)c2cc3ccccc3o2)cc1OCC`, for which the Potency entry in test [1] and in test [2] was “inactive” throughout.
Regarding `COC(=O)c1ccccc1NC(=O)c1ccccc1OC(F)F`, the Potency result in test [1] and in test [2] was “inactive” in each case.

(Values after PubChem BioAssay (NCATS).)
